The values below come from ChEMBL document CHEMBL3988442, “University of Dundee, Small-Polar-MMV Screening Library” (2021).

What all share (design): scale not given: direction of the effect not stated beside the values
Experiment [1] concerns the target Protein translocase subunit SecA (Escherichia coli (strain K12)) (UniProt P10408). Nature of the experiment: Assay to Identify E. coli SecA ATPase Inhibitors. Format: functional. The note with it: 30 µM.
Experiment [2] concerns the target T1, Ubiquitin-activating enzyme e1, putative (Leishmania donovani (strain BPK282A1)) (UniProt E9BSI1).
T1 sequence (whole entry): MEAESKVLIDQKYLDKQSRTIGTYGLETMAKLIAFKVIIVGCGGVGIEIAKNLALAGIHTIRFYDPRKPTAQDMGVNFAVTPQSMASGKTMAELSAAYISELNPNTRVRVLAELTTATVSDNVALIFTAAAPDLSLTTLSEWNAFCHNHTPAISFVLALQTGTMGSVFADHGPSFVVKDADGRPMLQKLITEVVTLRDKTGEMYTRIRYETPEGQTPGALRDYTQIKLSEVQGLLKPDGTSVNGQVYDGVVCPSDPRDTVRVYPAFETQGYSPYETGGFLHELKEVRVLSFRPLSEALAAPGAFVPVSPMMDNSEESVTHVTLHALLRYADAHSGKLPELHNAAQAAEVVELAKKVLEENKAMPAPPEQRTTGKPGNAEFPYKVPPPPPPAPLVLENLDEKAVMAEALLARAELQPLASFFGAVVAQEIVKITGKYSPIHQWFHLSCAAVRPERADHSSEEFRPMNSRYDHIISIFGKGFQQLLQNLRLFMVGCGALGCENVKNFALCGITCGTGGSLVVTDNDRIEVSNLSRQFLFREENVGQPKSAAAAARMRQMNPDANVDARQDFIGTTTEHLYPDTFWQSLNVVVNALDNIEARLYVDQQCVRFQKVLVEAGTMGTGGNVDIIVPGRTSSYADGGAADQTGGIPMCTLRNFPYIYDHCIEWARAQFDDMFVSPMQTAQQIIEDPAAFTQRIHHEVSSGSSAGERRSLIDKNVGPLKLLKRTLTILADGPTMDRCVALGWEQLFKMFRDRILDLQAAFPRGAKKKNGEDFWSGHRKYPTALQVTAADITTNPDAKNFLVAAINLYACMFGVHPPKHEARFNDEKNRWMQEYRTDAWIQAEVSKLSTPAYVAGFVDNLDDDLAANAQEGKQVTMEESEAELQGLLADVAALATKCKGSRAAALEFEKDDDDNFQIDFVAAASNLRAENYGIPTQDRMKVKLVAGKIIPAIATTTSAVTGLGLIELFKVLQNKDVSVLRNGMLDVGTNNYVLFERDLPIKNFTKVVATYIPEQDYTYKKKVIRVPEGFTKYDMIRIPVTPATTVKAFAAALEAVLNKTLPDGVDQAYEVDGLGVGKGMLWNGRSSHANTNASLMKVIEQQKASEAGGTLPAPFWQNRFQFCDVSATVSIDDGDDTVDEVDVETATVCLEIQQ
Nature of the experiment: Leishmania donovani Ubiquitin Activating Enzyme (LdE1). Format: functional. The settings on record: 30 µM.

In experiment [3] the target is AMP-activated protein kinase, AMPK (Homo sapiens) (UniProt P54646+O43741+P54619+Q9UGJ0+Q9Y478+Q13131+Q9UGI9). Nature of the experiment: AMP-dependent Kinase enzyme assay. An in vitro enzyme assay that detects ADP turnover that is directly proportional to AMPK activity. This uses naive AMPK that is activated during the assay with MK-8722. Format: functional. The note with it: 30 µM.

Experiment [4] addresses Sialic acid-binding Ig-like lectin 9 (Homo sapiens) (UniProt Q9Y336). Nature of the experiment: Hs-Siglec9 ALPHAscreen SOP 20170721. The settings on record: 10 µM. A general note: In Alpha technology, singlet oxygen from a donor bead excites a nearby acceptor bead.
The subject of experiment [5] is Trypanosoma cruzi. Description: Trypanosoma cruzi phosphomannomutase and mannose-1-phosphate guanylyltransferase assay. Format: functional. The note with it: 10 µM.
Experiment [6] deals with T2, Arginase-2, mitochondrial (Homo sapiens) (UniProt P78540).
T2 sequence (whole entry): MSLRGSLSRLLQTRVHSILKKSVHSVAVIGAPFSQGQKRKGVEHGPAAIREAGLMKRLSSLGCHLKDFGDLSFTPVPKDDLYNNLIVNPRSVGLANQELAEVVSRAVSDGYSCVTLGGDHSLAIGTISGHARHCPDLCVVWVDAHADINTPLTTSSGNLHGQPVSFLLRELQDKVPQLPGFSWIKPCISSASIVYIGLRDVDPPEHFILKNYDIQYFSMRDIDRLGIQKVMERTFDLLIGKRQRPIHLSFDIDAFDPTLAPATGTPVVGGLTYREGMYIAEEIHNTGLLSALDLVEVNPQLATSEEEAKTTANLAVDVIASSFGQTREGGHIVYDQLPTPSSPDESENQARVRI
Nature of the experiment: in vitro enzyme assay to detect the production of urea directly proportional to the activity of Arginase II. Also: in the data most compounds retested in dose-response had high values. Format: functional. The settings on record: 33.3 µM.

The target of experiment [7] is T3, Proteasome subunit beta (Trypanosoma cruzi) (UniProt O96673).
T3 sequence (whole entry): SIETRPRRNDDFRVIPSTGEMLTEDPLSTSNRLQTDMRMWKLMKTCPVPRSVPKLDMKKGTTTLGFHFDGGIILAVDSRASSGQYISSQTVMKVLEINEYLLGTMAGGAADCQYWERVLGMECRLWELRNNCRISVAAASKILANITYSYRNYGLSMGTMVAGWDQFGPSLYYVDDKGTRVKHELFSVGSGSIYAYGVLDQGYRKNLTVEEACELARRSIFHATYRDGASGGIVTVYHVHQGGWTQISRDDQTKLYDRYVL
Nature of the experiment: Trypanosoma cruzi proteasome chymotrypsin-like activity (TcProtChymo) assay. Also: in the data most compounds retested in dose-response had high values. The settings on record: 9.37 µM. Format: functional.

The species named for experiment [8] is Homo sapiens. Description: To identify inhibition of the IFN signalling (Jak-Stat) pathway via expression of an eGFP reporter gene under the control of an IFN-stimulated response element (ISRE) containing MxA promoter. Format: functional. The note with it: 30 µM. (In general: In a reporter assay the amount or activity of a reporter protein is the signal.)
The target in experiment [9] is T4, Tyrosyl-tRNA synthetase, putative (Trypanosoma cruzi (strain CL Brener)) (UniProt Q4DSP6).
T4 sequence (whole entry): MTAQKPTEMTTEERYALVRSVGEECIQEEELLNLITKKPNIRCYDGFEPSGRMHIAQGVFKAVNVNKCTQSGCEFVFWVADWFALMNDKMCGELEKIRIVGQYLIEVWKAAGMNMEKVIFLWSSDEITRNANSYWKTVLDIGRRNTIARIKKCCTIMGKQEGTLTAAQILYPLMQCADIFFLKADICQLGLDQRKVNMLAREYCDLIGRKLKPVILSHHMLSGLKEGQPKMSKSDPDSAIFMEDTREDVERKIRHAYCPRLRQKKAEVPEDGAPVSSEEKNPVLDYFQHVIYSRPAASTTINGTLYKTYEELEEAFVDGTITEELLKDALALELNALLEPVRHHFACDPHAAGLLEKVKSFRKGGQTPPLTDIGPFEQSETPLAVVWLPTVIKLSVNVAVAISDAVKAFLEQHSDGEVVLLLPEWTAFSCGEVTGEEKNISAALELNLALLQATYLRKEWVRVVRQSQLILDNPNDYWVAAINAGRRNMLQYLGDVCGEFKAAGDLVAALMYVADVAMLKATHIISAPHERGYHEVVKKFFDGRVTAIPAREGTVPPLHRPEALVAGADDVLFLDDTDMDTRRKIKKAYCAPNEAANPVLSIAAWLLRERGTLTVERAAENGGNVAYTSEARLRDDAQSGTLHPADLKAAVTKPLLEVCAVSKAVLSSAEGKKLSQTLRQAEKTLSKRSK
Nature of the experiment: Trypanosoma cruzi tyrosyl tRNA synthetase (TcYRS) _High Tyrosine SOP. Also: in the data most compounds retested in dose-response had high values. Format: functional. The note with it: 30 µM.

The target in experiment [10] is T4, Tyrosyl-tRNA synthetase, putative (Trypanosoma cruzi (strain CL Brener)). Description: Trypanosoma cruzi tyrosyl tRNA synthetase (TcYRS) SOP. Format: functional. The note with it: 30 µM.
Experiment [11] has as its target Chromo domain-containing protein 1 (Saccharomyces cerevisiae (strain ATCC 204508 / S288c) (Baker's yeast)) (UniProt P32657). Description: ScCHD-1 Enzyme Inhibition Assay. Also: in the data most compounds retested in dose-response had high values. Format: functional. The settings on record: 30 µM.

For some of these results: Entries with a potency or affinity are not part of this list.

Sialic acid-binding Ig-like lectin 9 (Homo sapiens), sequence (Q9Y336 whole entry): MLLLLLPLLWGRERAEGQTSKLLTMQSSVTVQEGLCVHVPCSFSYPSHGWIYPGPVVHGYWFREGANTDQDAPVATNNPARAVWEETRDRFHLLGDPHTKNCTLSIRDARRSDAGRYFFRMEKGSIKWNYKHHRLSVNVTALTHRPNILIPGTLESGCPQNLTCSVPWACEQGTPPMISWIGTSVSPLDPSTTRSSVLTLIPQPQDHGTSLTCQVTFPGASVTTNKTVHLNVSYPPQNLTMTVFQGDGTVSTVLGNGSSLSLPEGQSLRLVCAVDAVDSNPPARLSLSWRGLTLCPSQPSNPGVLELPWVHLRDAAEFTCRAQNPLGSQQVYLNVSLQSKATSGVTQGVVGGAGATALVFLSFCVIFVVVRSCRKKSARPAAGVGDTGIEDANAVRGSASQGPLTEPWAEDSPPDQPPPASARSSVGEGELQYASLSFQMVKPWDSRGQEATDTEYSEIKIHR
Chromo domain-containing protein 1 (Saccharomyces cerevisiae (strain ATCC 204508 / S288c) (Baker's yeast)), sequence (P32657 whole entry, the tested form may be a part): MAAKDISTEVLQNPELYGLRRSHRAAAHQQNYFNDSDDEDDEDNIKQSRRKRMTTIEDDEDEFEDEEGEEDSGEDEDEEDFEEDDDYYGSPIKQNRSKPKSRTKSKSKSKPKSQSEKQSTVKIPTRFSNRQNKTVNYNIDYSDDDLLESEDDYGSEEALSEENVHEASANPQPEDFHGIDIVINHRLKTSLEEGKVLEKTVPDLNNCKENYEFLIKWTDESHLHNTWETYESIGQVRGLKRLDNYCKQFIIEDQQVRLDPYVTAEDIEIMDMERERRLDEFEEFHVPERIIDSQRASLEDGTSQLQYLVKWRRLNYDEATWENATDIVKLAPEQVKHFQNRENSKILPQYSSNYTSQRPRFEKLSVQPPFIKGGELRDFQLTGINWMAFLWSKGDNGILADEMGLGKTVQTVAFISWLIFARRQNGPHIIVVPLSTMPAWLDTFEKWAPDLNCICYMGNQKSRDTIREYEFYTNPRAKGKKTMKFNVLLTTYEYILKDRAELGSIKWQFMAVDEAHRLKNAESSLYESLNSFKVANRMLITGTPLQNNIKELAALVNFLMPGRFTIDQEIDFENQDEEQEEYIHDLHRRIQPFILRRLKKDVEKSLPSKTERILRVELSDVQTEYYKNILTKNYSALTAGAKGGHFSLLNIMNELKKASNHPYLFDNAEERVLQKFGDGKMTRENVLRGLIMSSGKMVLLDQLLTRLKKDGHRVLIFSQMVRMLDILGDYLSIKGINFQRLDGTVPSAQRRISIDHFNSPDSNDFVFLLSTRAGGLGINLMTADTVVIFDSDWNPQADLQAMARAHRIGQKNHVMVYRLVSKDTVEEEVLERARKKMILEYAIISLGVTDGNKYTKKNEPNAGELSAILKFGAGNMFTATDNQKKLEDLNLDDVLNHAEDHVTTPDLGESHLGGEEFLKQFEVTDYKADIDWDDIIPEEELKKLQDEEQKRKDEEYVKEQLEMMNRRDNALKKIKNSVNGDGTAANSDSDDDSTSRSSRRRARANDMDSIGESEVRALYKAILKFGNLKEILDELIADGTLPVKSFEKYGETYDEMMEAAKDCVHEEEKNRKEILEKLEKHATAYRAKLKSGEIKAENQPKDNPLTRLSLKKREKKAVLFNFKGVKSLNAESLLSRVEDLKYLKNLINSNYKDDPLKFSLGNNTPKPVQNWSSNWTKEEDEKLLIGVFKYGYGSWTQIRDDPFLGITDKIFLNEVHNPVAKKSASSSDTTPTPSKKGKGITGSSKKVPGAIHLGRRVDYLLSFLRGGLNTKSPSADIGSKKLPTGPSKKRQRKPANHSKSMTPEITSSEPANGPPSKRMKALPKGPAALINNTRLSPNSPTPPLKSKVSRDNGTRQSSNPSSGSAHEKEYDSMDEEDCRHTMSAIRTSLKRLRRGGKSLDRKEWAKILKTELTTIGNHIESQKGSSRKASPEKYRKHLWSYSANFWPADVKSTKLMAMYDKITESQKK
Protein translocase subunit SecA (Escherichia coli (strain K12)), sequence (P10408 whole entry): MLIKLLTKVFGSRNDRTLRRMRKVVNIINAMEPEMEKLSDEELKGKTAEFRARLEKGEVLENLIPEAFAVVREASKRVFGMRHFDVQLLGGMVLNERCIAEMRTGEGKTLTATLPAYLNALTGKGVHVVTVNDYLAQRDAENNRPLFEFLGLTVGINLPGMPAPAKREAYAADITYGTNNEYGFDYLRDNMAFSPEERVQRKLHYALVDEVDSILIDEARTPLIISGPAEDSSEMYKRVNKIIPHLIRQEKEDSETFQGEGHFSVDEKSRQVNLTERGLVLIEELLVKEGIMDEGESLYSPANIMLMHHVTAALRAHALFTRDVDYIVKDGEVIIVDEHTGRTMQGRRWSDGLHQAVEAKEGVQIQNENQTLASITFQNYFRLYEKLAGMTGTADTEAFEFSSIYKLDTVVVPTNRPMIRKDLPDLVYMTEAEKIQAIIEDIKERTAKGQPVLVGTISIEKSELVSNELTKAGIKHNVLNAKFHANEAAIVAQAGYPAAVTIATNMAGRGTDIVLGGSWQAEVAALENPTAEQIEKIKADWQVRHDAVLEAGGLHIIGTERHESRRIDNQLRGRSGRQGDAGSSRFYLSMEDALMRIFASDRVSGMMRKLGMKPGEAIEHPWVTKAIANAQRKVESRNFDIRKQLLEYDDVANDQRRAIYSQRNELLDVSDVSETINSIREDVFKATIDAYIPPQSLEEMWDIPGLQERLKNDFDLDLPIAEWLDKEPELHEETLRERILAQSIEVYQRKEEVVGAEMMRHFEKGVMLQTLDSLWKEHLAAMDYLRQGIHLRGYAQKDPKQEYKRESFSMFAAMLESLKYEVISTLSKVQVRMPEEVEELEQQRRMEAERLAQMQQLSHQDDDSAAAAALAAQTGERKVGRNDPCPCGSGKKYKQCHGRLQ

Take `Cc1cccc(CNC(CN2CCN(C)CC2)c2ccccc2)c1` (stereo unspecified): the Percent Effect in experiment [1] is -2.61%; in experiment [2], 8.11%; in experiment [3], -13.3%; in experiment [4], 17.7%; in experiment [5], 3.23%; in experiment [6], 29.5%. In addition, the Percent Effect was 7.3% in experiment [7]; 25.7% in experiment [8]; 5.38% in [9]; 11.1% in [10]; -5.02% in experiment [11].
In the case of `CC(=O)NCC(=O)N1Cc2nccn2CC(CN2CCCC2)C1` (stereo unspecified), the Percent Effect is -4.42% in experiment [1]; 5.41% in [2]; 1.1% in experiment [3]; -2.08% in experiment [4]; -5.77% in experiment [5]; 0.955% in experiment [6]. Further, the Percent Effect in [7] is 19.6%; in [8] it was 5.21%; in [9] it was 6.49%; in [10], 10.3%; in [11], -0.00691%.
Take `CCn1c(Cn2cncn2)nnc1C1CCN(Cc2ccncc2)CC1`: the Percent Effect is -5.1% in experiment [1]; 5.41% in experiment [2]; -3.24% in experiment [3]; 1.13% in experiment [4]; -0.489% in [5]; 2.73% in [6]. In addition, the Percent Effect in experiment [7] was 4.72%; in experiment [8] it was -4.54%; in experiment [9], 9.68%; in experiment [10], 21%; in experiment [11], -2.94%.
With `Cc1ccc(NC(=O)Nc2cnc(N3CCN(C)CC3)nc2)c(Cl)c1`, the Percent Effect in experiment [1] is -1.85%; in experiment [2] it was 13%; in [3] it was 2.69%; in experiment [4] it was 2.29%; in experiment [5], 2.27%; in [6], -5.81%. The Percent Effect in [7] was 5.22%; in experiment [8], 6.92%; in experiment [9] it was 6.35%; in [10], 11.5%; in [11], -9.57%.
`CC(C)N(C)CC(=O)NC1CCc2nccn2C1` (stereo unspecified): the Percent Effect in experiment [1] was -0.518%; in [2] it was -5.33%; in experiment [3] it was 4.88%; in [4], -4.8%; in experiment [5] it was -4.38%; in experiment [6], -5.21%. Besides, the Percent Effect in [7] was 3.14%; in [8] it was 31.6%; in [9], -2.73%; in [10] it was -6.17%; in experiment [11], 2.61%.
Turning to `c1cnn(CC2CN(CC3CCCC3)CCO2)c1` (stereo unspecified), the Percent Effect in experiment [1] is -5.26%; in experiment [2], 3.8%; in experiment [3], -0.822%; in [4] it was 1.53%; in experiment [5], 0.308%; in experiment [6], 0.645%. The Percent Effect in experiment [7] was 10.6%; in experiment [8], -2.54%; in experiment [9], 5.21%; in experiment [10] it was -15.2%; in experiment [11], -17.2%.
With `COCC1c2c(cnn2CC2CC2)CCN1Cc1nccs1` (stereo unspecified), the Percent Effect in experiment [1] is -2.49%; in experiment [2], 13.3%; in experiment [3], -1.8%; in experiment [4] it was 5.98%; in experiment [5] it was -4.05%; in experiment [6], -26%. Moreover, the Percent Effect in experiment [7] is 12.1%; in experiment [8], -5.9%; in [9] it was 4.17%; in experiment [10], 20%; in [11] it was -6.08%.
On to `O=C(C1CC=CC1)N1CCc2c(COCc3ccncc3)cncc2C1`, for which the Percent Effect was 0.346% in experiment [1]; 5.48% in experiment [2]; 3.39% in [3]; 12.2% in experiment [4]; 0.198% in [5]; -1.2% in experiment [6]. Further, the Percent Effect was 29.9% in experiment [7]; -4.59% in experiment [8]; 11.5% in [9]; 11.1% in [10]; -4.36% in experiment [11].
For the compound `Cc1noc(C(C)N2CCN(CCCN3CCCC3=O)CC2)n1` (stereo unspecified), the Percent Effect in experiment [1] is -1.22%; in experiment [2], 21.6%; in [3], 32.3%; in experiment [4], 1.61%; in experiment [5], 1.23%; in experiment [6], -8.02%. The Percent Effect in experiment [7] was 19.5%; in [8], 9.12%; in [9] it was 7.39%; in experiment [10], 23.5%; in experiment [11], -15.8%.
Consider `CCCN(CC1COc2ccccc2O1)C(=O)CCn1cncn1` (stereo unspecified), for which the Percent Effect in [1] was -3.98%; in experiment [2], 13.2%; in experiment [3], -1.36%; in experiment [4] it was -1.88%; in [5] it was -1.5%; in experiment [6], -0.383%. For the same compound, the Percent Effect is 8.52% in experiment [7]; 0.478% in experiment [8]; 7.35% in [9]; 17.1% in [10]; -2.23% in [11].
For the compound `CC1CCN(Cn2nc(-c3ccc(F)cc3)oc2=O)CC1`, the Percent Effect in experiment [1] was -2.94%; in experiment [2], 18.2%; in [3], 4.52%; in [4], -5.3%; in experiment [5] it was -7.12%; in experiment [6], 2.13%. Moreover, the Percent Effect in experiment [7] is 6.42%; in [8], 33%; in experiment [9] it was 5.83%; in experiment [10], 7.32%; in [11], -12.6%.
